Data published in the supplement of paper PMC12350171.
Counter-ions that a name gives are not always drawn.

How the values were obtained:
Conditions in all cases: 20 µM
[1] = test system: Salmonella enterica typhimurium; test: growth AUC normalised to DMSO control (fraction of control); higher = less growth inhibition, active = hit call of the paper
Outline: (§1)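 Pathogens were passaged twice under anaerobic conditions, then inoculated into pre-reduced mGAM plates at a starting OD578 of 0.01, with compound at 20 μM and 1% DMSO, and sealed with breathable membranes. For Haemophilus parainfluenzae, the medium was supplemented with hemin and NAD. OD578 was read every hour for 24 h in three biological replicates. Growth-curve AUC was calculated by the trapezoidal rule up to the exponential-to-stationary transition and normalised to DMSO controls on the same plate.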

Shigella flexneri = test: as above
Outline: as §1

Vibrio cholerae = test: as above
Outline: as §1

[2] = test system: Yersinia pseudotuberculosis; test: as above
Outline: as §1

P. vulgatus RND KO = test: growth AUC normalised to DMSO control (median) (fraction of control); higher = less growth inhibition, active = hit call of the paper
Outline: (§2)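 Anaerobic growth was tracked hourly at OD578 for 24 h in 96-well plates of mGAM seeded at OD578 0.01 with each approved-drug library compound at 20 μM and 1% DMSO. Strains had first been passaged twice overnight without oxygen. Three biological replicates were run. The reported median is the area under the curve, calculated by the trapezoidal rule on curves truncated at entry into stationary phase and normalised to vehicle wells on the same plate.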

P. vulgatus WT = test: as above
Outline: as §2

[3] = test system: S. enterica typhimurium WT; test: as above
Outline: as §2

[4] = test system: S. enterica typhimurium tolC KO; test: as above
Outline: as §2

Measured: growth AUC normalised to DMSO control
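For growth AUC normalised to DMSO control (median) in this document: active when median AUC fell below 0.1.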

CC(=O)O[C@]1(C(C)=O)CC[C@H]2[C@@H]3C=C(C)C4=CC(=O)CC[C@@H]4[C@H]3CC[C@@]21C [Nomegestrol acetate]
inactive: [1] 0.991 | Shigella flexneri 1.03 | Vibrio cholerae 1.06 | [2] 1.01 | P. vulgatus RND KO 0.963 | P. vulgatus WT 1 | [3] 1.03 | [4] 0.94

COC(=O)[C@@H]1[C@H]2C[C@H]3c4[nH]c5ccccc5c4CCN3C[C@@H]2CC[C@@H]1O [Yohimbine hydrochloride]
inactive: [1] 0.984 | Shigella flexneri 0.958 | Vibrio cholerae 0.969 | [2] 1 | P. vulgatus RND KO 0.984 | P. vulgatus WT 1.01 | [3] 1 | [4] 1

CC(=O)O[C@]1(C(C)=O)CC[C@H]2[C@@H]3C=C(C)C4=CC(=O)CC[C@]4(C)[C@H]3CC[C@@]21C [Megestrol acetate]
inactive: [1] 1.02 | Shigella flexneri 1.12 | Vibrio cholerae 1.1 | [2] 1.05 | P. vulgatus RND KO 0.992 | P. vulgatus WT 0.999 | [3] 1.01 | [4] 0.931

CCC(NC(C)C)C(O)c1ccc(O)c(O)c1 (stereo not given) [Isoetharine mesylate salt]
inactive: [1] 0.999 | Shigella flexneri 1 | Vibrio cholerae 0.995 | [2] 1 | P. vulgatus RND KO 0.994 | P. vulgatus WT 1.01 | [3] 0.999 | [4] 0.994

CCn1cc(C(=O)O)c(=O)c2ccc(C)nc21 [Nalidixic acid sodium salt]
active: [1] 0.594 | Shigella flexneri 0.111 | Vibrio cholerae 0.035 | [2] 0.052 | [4] 0.0195
inactive: P. vulgatus RND KO 0.985 | P. vulgatus WT 0.969 | [3] 0.105

CC(=O)OCC(=O)[C@@]12OC3(CCCC3)O[C@@H]1C[C@H]1[C@@H]3CCC4=CC(=O)C=C[C@]4(C)[C@@]3(F)[C@@H](O)C[C@@]12C [Amcinonide]
inactive: [1] 1.01 | Shigella flexneri 1.02 | Vibrio cholerae 1.04 | [2] 1.04 | P. vulgatus RND KO 0.993 | P. vulgatus WT 0.991 | [3] 1.01 | [4] 0.988

C=CCOc1ccccc1OCC(O)CNC(C)C (stereo not given) [Oxprenolol hydrochloride]
inactive: [1] 0.993 | Shigella flexneri 1.02 | Vibrio cholerae 1.03 | [2] 1 | P. vulgatus RND KO 0.998 | P. vulgatus WT 1 | [3] 0.997 | [4] 0.994

N=C(N)NC(=N)NCCc1ccccc1 [Phenformin hydrochloride]
inactive: [1] 1.01 | Shigella flexneri 0.995 | Vibrio cholerae 1.01 | [2] 0.987 | P. vulgatus RND KO 1.01 | P. vulgatus WT 1.04 | [3] 0.994 | [4] 0.986

NC[C@H]1CC[C@H](C(=O)O)CC1 [Tranexamic acid]
inactive: [1] 1 | Shigella flexneri 1.01 | Vibrio cholerae 1.04 | [2] 1.02 | P. vulgatus RND KO 1.04 | P. vulgatus WT 1.04 | [3] 1 | [4] 1

N#Cc1ccc(C(c2ccc(C#N)cc2)n2cncn2)cc1 [Letrozole]
inactive: [1] 1.01 | Shigella flexneri 1 | Vibrio cholerae 0.989 | [2] 0.999 | P. vulgatus RND KO 1.01 | P. vulgatus WT 1.01 | [3] 1.01 | [4] 1

CC(=O)OC(C)C[N+](C)(C)C (stereo not given) [Methacholine chloride]
inactive: [1] 0.992 | Shigella flexneri 0.939 | Vibrio cholerae 0.99 | [2] 0.983 | P. vulgatus RND KO 0.991 | P. vulgatus WT 1 | [3] 0.991 | [4] 1

C[C@@H](O)[C@H]1C(=O)N2C(C(=O)O)=C(S[C@@H]3CN[C@H](C(=O)N(C)C)C3)[C@H](C)[C@H]12 [Meropenem]
inactive: Vibrio cholerae 0.844
active: [1] 0.00502 | Shigella flexneri 0.0408 | [2] 0.0586 | P. vulgatus RND KO 0.0122 | P. vulgatus WT 0.0155 | [3] 0.00861 | [4] 0.00577

O=C(NCC(O)CO)c1c(I)c(C(=O)NCC(O)CO)c(I)c(N(CCO)C(=O)CO)c1I (stereo not given) [Ioversol]
inactive: [1] 1.01 | Shigella flexneri 1.03 | Vibrio cholerae 1.07 | [2] 1.03 | P. vulgatus RND KO 1.03 | P. vulgatus WT 1.03 | [3] 1 | [4] 1.01

COc1ccc(/C=C/C(=O)Nc2ccccc2C(=O)O)cc1OC [Tranilast]
inactive: [1] 0.999 | Shigella flexneri 0.973 | Vibrio cholerae 0.992 | [2] 1.01 | P. vulgatus RND KO 0.999 | P. vulgatus WT 1.02 | [3] 1.04 | [4] 0.952

C[C@H](CS)C(=O)N1CCC[C@H]1C(=O)O [Captopril]
inactive: [1] 1.01 | Shigella flexneri 1.03 | Vibrio cholerae 0.995 | [2] 1.01 | P. vulgatus RND KO 1.01 | P. vulgatus WT 1.06 | [3] 0.991 | [4] 1.01

CCCC(=O)Nc1ccc(OCC(O)CNC(C)C)c(C(C)=O)c1 (stereo not given) [Acebutolol hydrochloride]
inactive: [1] 1 | Shigella flexneri 0.995 | Vibrio cholerae 1.01 | [2] 1.01 | P. vulgatus RND KO 1.01 | P. vulgatus WT 1.01 | [3] 1 | [4] 1.01

CC(=O)NS(=O)(=O)c1ccc(N)cc1 [Sulfacetamide sodic hydrate]
inactive: [1] 1 | Shigella flexneri 1.01 | Vibrio cholerae 0.988 | [2] 0.998 | P. vulgatus RND KO 1.01 | P. vulgatus WT 1.05 | [3] 1.01 | [4] 0.997

CC(=O)[C@H]1CC[C@H]2[C@@H]3CC=C4C[C@@H](O)CC[C@]4(C)[C@H]3CC[C@]12C [Pregnenolone]
inactive: [1] 1 | Shigella flexneri 0.985 | Vibrio cholerae 0.996 | [2] 1 | P. vulgatus RND KO 1.02 | P. vulgatus WT 1.02 | [3] 0.993 | [4] 0.954

CS(=O)(=O)OCCCCOS(C)(=O)=O [Busulfan]
inactive: [1] 1.01 | Shigella flexneri 1.04 | Vibrio cholerae 1.07 | [2] 1.03 | P. vulgatus RND KO 1.02 | P. vulgatus WT 0.994 | [3] 1.01 | [4] 1.01

CCC[C@@H]1C[C@@H](C(=O)N[C@@H]([C@H]2O[C@H](SC)[C@H](O)[C@@H](O)[C@H]2O)[C@H](C)Cl)N(C)C1 [Clindamycin hydrochloride]
inactive: [3] 0.835 | [4] 0.437
active: [1] 0.722 | Shigella flexneri 0.648 | Vibrio cholerae 0.143 | [2] 0.0588 | P. vulgatus RND KO 0.0135 | P. vulgatus WT 0.0132

CCN1CCCC1CNC(=O)c1cc(S(N)(=O)=O)ccc1OC (stereo not given) [Sulpiride]
inactive: [1] 0.99 | Shigella flexneri 1 | Vibrio cholerae 1.01 | [2] 1.02 | P. vulgatus RND KO 0.992 | P. vulgatus WT 1.01 | [3] 1 | [4] 0.999

N[C@@H](C(=O)N[C@@H]1C(=O)N2C(C(=O)O)=C(Cl)CS[C@H]12)c1ccccc1 [Cefaclor hydrate]
active: [1] 0.492 | Shigella flexneri 0.153 | [2] 0.209
inactive: Vibrio cholerae 1.03 | P. vulgatus RND KO 1.04 | P. vulgatus WT 1.05 | [3] 1.07 | [4] 1.01

CCCCc1nc(Cl)c(CO)n1Cc1ccc(-c2ccccc2-c2nnn[nH]2)cc1 [Losartan]
inactive: [1] 1.03 | Shigella flexneri 1.03 | Vibrio cholerae 1.04 | [2] 1.02 | P. vulgatus RND KO 0.974 | P. vulgatus WT 0.977 | [3] 1 | [4] 0.995

C=C1C[C@H]2[C@@H]3C=C(C)C4=CC(=O)CC[C@]4(C)[C@H]3CC[C@]2(C)[C@@]1(OC(C)=O)C(C)=O [Melengestrol acetate]
inactive: [1] 0.981 | Shigella flexneri 1.05 | Vibrio cholerae 1.03 | [2] 1.03 | P. vulgatus RND KO 0.993 | P. vulgatus WT 1.02 | [3] 1.01 | [4] 0.961

COc1c(N2C[C@@H]3CCCN[C@@H]3C2)c(F)cc2c(=O)c(C(=O)O)cn(C3CC3)c12 [Moxifloxacin]
active: [1] 0.00585 | Shigella flexneri 0.0275 | Vibrio cholerae 0.0211 | [2] 0.0337 | P. vulgatus RND KO 0.017 | P. vulgatus WT 0.0128 | [3] 0.0075 | [4] 0.00519

OC(CCN1CCCCC1)(c1ccccc1)C1CCCCC1 (stereo not given) [Trihexyphenidyl-D,L hydrochloride]
inactive: [1] 1 | Shigella flexneri 0.996 | Vibrio cholerae 0.961 | [2] 1.02 | P. vulgatus RND KO 1.02 | P. vulgatus WT 1.04 | [3] 1.01 | [4] 0.986

Cc1cccc(C)c1NC(=O)C1CCCCN1C (stereo not given) [Mepivacaine hydrochloride]
inactive: [1] 1.01 | Shigella flexneri 1.06 | Vibrio cholerae 1.07 | [2] 1.02 | P. vulgatus RND KO 1.06 | P. vulgatus WT 1.05 | [3] 0.99 | [4] 0.996

C=CC1=C(C(=O)O)N2C(=O)[C@@H](NC(=O)/C(=N\OCC(=O)O)c3csc(N)n3)[C@H]2SC1 [Cefixime]
active: [1] 0.00409 | Shigella flexneri 0.0268 | Vibrio cholerae 0.0803 | [2] 0.0395 | P. vulgatus RND KO 0.0155 | P. vulgatus WT 0.0102 | [3] 0.012 | [4] 0.00361

Cc1cc(C)nc(NS(=O)(=O)c2ccc(N)cc2)n1 [Sulfamethazine sodium salt]
inactive: [1] 0.985 | Shigella flexneri 0.986 | Vibrio cholerae 0.982 | [2] 1.01 | P. vulgatus RND KO 0.996 | P. vulgatus WT 0.988 | [3] 0.992 | [4] 1.01

CC(CCc1ccccc1)NCC(O)c1ccc(O)c(C(N)=O)c1 (stereo not given) [Labetalol hydrochloride]
inactive: [1] 0.969 | Shigella flexneri 0.945 | Vibrio cholerae 0.972 | [2] 0.988 | P. vulgatus RND KO 1 | P. vulgatus WT 0.988 | [3] 0.99 | [4] 0.986
